Inconclusive results are not listed. A call without a number means that no potency is given here. The source made the active and inactive calls. The call rests on the fitted dose curve; in most records, active means well fitted curve in the direction sought with a large enough effect; inconclusive means small, poorly fitted or top-dose-only effect, or another doubt; inactive means no such curve, though single readings can be large; an effect the other way counts as inactive or inconclusive.
How the values were obtained:
[1] = Quantitative High-Throughput drug screen in 47 multiple myeloma cell lines against the NCATS MIPE library collection: FR4_PLB cell viability assay (AID 1918924; further: nearly all actives have a fitted effect of over 35% in size; further: potency means the concentration at half of the fitted maximal effect)
Summary of the method: (§1)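 Steps: seed 500 cells per well; pin-transfer MIPE 4.0 library; incubate 48 h at 37C, 5% CO2, humidified; add CellTiter-Glo, 5 min room temperature; read luminescence.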

[2] = Quantitative High-Throughput drug screen in 47 multiple myeloma cell lines against the NCATS MIPE library collection: EJM_DSMZ cell viability assay (AID 1918926; further: nearly all actives have a fitted effect of over 30% in size; further: potency means the concentration at half of the fitted maximal effect)
Summary of the method: (§2)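 CellTiter-Glo ATP luminescence gave viability after 48 h compound treatment at 37C of 500 multiple myeloma cells per well. Normalisation used DMSO-only wells as 100% and media-only wells as 0% viability; primary qHTS of approved and investigational drugs.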

[3] = Quantitative High-Throughput drug screen in 47 multiple myeloma cell lines against the NCATS MIPE library collection: AMO1_DSMZ cell viability assay (AID 1918927; further: nearly all actives have a fitted effect of over 30% in size; further: potency means the concentration at half of the fitted maximal effect)
Summary of the method: as §2

[4] = Quantitative High-Throughput drug screen in 47 multiple myeloma cell lines against the NCATS MIPE library collection: ARP1_JJKsccF8 cell viability assay (AID 1918928; further: nearly all actives have a fitted effect of over 40% in size; further: potency means the concentration at half of the fitted maximal effect)
Summary of the method: (§3)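 CellTiter-Glo luminescence after 48 h exposure gives viability, scaled between DMSO-only (100%) and media-only (0%) controls. Library compounds are pinned onto 500 myeloma cells per well, incubated at 37C with 5% CO2.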

[5] = Quantitative High-Throughput drug screen in 47 multiple myeloma cell lines against the NCATS MIPE library collection: KMM1_JCRB cell viability assay (AID 1918960); further: nearly all actives have a fitted effect of over 30% in size; further: potency means the concentration at half of the fitted maximal effect
Summary of the method: as §3

[6] = Quantitative High-Throughput drug screen in 47 multiple myeloma cell lines against the NCATS MIPE library collection: Karpas417_ECACC cell viability assay (AID 1918961); conditions: Karpas417 myeloma viability, CellTiter-Glo ATP luminescence, 48 h; viability (% of DMSO): at 45.8 µM (top of the series); further: potency means the concentration at half of the fitted maximal effect
Summary of the method: (§4)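 CellTiter-Glo luminescence (ATP) after 48 h compound exposure, 37C/5% CO2; 500 cells/well; MIPE 4.0 approved/investigational drugs pinned in; DMSO = 100%, media only = 0% viability.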

[7] = Quantitative High-Throughput drug screen in 47 multiple myeloma cell lines against the NCATS MIPE library collection: JIM3_ECACC cell viability assay (AID 1918963; further: nearly all actives have a fitted effect of over 35% in size; further: potency means the concentration at half of the fitted maximal effect)
Summary of the method: as §1

[8] = Quantitative High-Throughput drug screen in 47 multiple myeloma cell lines against the NCATS MIPE library collection: INA6_PLB cell viability assay (AID 1918965; further: nearly all actives have a fitted effect of over 55% in size; further: potency means the concentration at half of the fitted maximal effect)
Summary of the method: as §4

[9] = Quantitative High-Throughput drug screen in 47 multiple myeloma cell lines against the NCATS MIPE library collection: H1112_PLB cell viability assay (AID 1918967; further: nearly all actives have a fitted effect of over 30% in size)
Summary of the method: as §2

[10] = Quantitative High-Throughput drug screen in 47 multiple myeloma cell lines against the NCATS MIPE library collection: Karpas25_ECACC cell viability assay (AID 1918968; further: nearly all actives have a fitted effect of over 35% in size; further: potency means the concentration at half of the fitted maximal effect)
Summary of the method: as §2

[11] = Quantitative High-Throughput drug screen in 47 multiple myeloma cell lines against the NCATS MIPE library collection: KMS27_JCRB cell viability assay (AID 1918970); further: nearly all actives have a fitted effect of over 30% in size; further: potency means the concentration at half of the fitted maximal effect
Summary of the method: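 Viability inhibition screen, 48 h compound exposure, luminescent ATP read-out.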

[12] = Quantitative High-Throughput drug screen in 47 multiple myeloma cell lines against the NCATS MIPE library collection: KMS12BM_JCRB cell viability assay (AID 1918971); further: nearly all actives have a fitted effect of over 35% in size; further: potency means the concentration at half of the fitted maximal effect
Summary of the method: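 Approved and investigational drugs from MIPE 4.0 were added by pin tool to 500 cells per well. After 48 hours at 37C, ATP-based CellTiter-Glo luminescence indicated remaining viability.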

[13] = Quantitative High-Throughput drug screen in 47 multiple myeloma cell lines against the NCATS MIPE library collection: KMS12PE_JCRB cell viability assay (AID 1918972); further: nearly all actives have a fitted effect of over 30% in size; further: potency means the concentration at half of the fitted maximal effect
Summary of the method: as §4

[14] = Quantitative High-Throughput drug screen in 47 multiple myeloma cell lines against the NCATS MIPE library collection: KMS20_JCRB cell viability assay (AID 1918973); further: nearly all actives have a fitted effect of over 45% in size; further: potency means the concentration at half of the fitted maximal effect
Summary of the method: as §2

[15] = Quantitative High-Throughput drug screen in 47 multiple myeloma cell lines against the NCATS MIPE library collection: ARD_JJKsccE7 cell viability assay (AID 1918929; further: potency means the concentration at half of the fitted maximal effect)
Summary of the method: as §2

[16] = Quantitative High-Throughput drug screen in 47 multiple myeloma cell lines against the NCATS MIPE library collection: Karpas620_DSMZ cell viability assay (AID 1918959); further: nearly all actives have a fitted effect of over 30% in size; further: potency means the concentration at half of the fitted maximal effect
Summary of the method: as §1

[17] = Quantitative High-Throughput drug screen in 47 multiple myeloma cell lines against the NCATS MIPE library collection: KHM11_PLB cell viability assay (AID 1918962); further: nearly all actives have a fitted effect of over 35% in size; further: potency means the concentration at half of the fitted maximal effect
Summary of the method: as §1

[18] = Quantitative High-Throughput drug screen in 47 multiple myeloma cell lines against the NCATS MIPE library collection: JIM1_ECACC cell viability assay (AID 1918964)
Summary of the method: as §2

[19] = Quantitative High-Throughput drug screen in 47 multiple myeloma cell lines against the NCATS MIPE library collection: JJN3_DSMZ cell viability assay (AID 1918966; further: nearly all actives have a fitted effect of over 50% in size; further: potency means the concentration at half of the fitted maximal effect)
Summary of the method: as §2

[20] = Quantitative High-Throughput drug screen in 47 multiple myeloma cell lines against the NCATS MIPE library collection: Delta47_JCRB cell viability assay (AID 1918925; further: nearly all actives have a fitted effect of over 45% in size)
Summary of the method: as §2

Which results are given for `Cc1ccn(-c2ccc(-c3ncco3)cc2)c(=O)c1-c1ccc2nc(N)ncc2c1`?
Potency [1]: inactive; Potency [2]: inactive; Potency [3]: 14.8 µM (active); Potency [4]: inactive; Potency [5]: 13.2 µM (active); Potency [6]: 5.26 µM (active); Potency [7]: 10.5 µM (active); Potency [8]: 0.662 µM (active); Potency [9]: inactive; Potency [10]: 9.35 µM (active); Potency [11]: inactive; Potency [12]: 13.2 µM (active); Potency [13]: 5.26 µM (active); Potency [14]: 8.33 µM (active)

Which results are given for `N#C[C@H]1C[C@H]2C[C@@H]2N1C(=O)[C@@H](N)C12CC3CC(CC(O)(C3)C1)C2`?
Potency [1]: inactive; Potency [2]: inactive; Potency [3]: inactive; Potency [4]: 3.72 µM (active); Potency [15]: inactive; Potency [16]: inactive; Potency [5]: inactive; Potency [17]: inactive; Potency [7]: inactive; Potency [18]: inactive; Potency [11]: inactive; Potency [13]: inactive

For `O=C(CCN1CCN(C(=O)OCc2cc(Cl)cc(Cl)c2)CC1)c1ccc2[nH]c(=O)oc2c1`, which Potency [1] is on record?
Its Potency is “inactive”.

And the Potency [2]?
Its Potency is “inactive”.

And the Potency [3]?
The Potency was 1.18 µM (active).

And the Potency [15]?
Its Potency is 0.0166 µM (active).

And the Potency [5]?
The Potency was “inactive”.

And the Potency [17]?
Its Potency is 2.64 µM (active).

What about the Potency [7] of the same molecule?
The Potency was “inactive”.

And the Potency [9]?
The Potency was “inactive”.

What about the Potency [12] of the same molecule?
The Potency was “inactive”.

And the Potency [13]?
The Potency was “inactive”.

Which Potency [1] does the source give for `CC(C)(Cc1ccc2ccccc2c1)NC[C@@H](O)COc1cccc(Cl)c1C#N` here?
Its Potency is “inactive”.

What about the Potency [2] of the same molecule?
The Potency was “inactive”.

What about the Potency [3] of the same molecule?
The Potency was “inactive”.

And the Potency [4]?
The Potency was “inactive”.

What about the Potency [15] of the same molecule?
Its Potency is “inactive”.

What about the Potency [16] of the same molecule?
The Potency was “inactive”.

What about the Potency [5] of the same molecule?
The Potency was “inactive”.

And the Potency [7]?
Its Potency is “inactive”.

What about the Potency [8] of the same molecule?
Its Potency is “inactive”.

What about the Potency [19] of the same molecule?
Its Potency is 5.9 µM (active).

What about the Potency [9] of the same molecule?
The Potency was “inactive”.

What about the Potency [10] of the same molecule?
Its Potency is “inactive”.

What about the Potency [11] of the same molecule?
The Potency was “inactive”.

What about the Potency [12] of the same molecule?
The Potency was “inactive”.

What about the Potency [13] of the same molecule?
Its Potency is “inactive”.

Which results are given for `COc1ccc(Cc2ccc(NC(N)=O)cc2)cc1-c1cccc(Cl)c1`?
Potency [1]: inactive; Potency [2]: inactive; Potency [4]: inactive; Potency [7]: inactive

For `COc1ccc(-c2coc3cc(O)cc(O)c3c2=O)cc1`, which Potency [1] is on record?
The Potency was “inactive”.

What about the Potency [20] of the same molecule?
Its Potency is “inactive”.

What about the Potency [4] of the same molecule?
Its Potency is “inactive”.

What about the Potency [16] of the same molecule?
The Potency was 18.7 µM (active).

And the Potency [7]?
The Potency was “inactive”.

And the Potency [19]?
The Potency was “inactive”.

What about the Potency [10] of the same molecule?
Its Potency is “inactive”.

What about the Potency [12] of the same molecule?
The Potency was “inactive”.

What about the Potency [14] of the same molecule?
Its Potency is “inactive”.

For `NC(=O)[C@@H](CCC(F)(F)F)N(Cc1ccc(-c2ncon2)cc1F)S(=O)(=O)c1ccc(Cl)cc1`, which Potency [1] is on record?
Its Potency is 16.6 µM (active).

What about the Potency [2] of the same molecule?
The Potency was 20.9 µM (active).

What about the Potency [3] of the same molecule?
Its Potency is “inactive”.

What about the Potency [15] of the same molecule?
The Potency was “inactive”.

What about the Potency [16] of the same molecule?
Its Potency is “inactive”.

What about the Potency [17] of the same molecule?
The Potency was “inactive”.

And the Potency [8]?
Its Potency is 26.4 µM (active).

And the Potency [11]?
The Potency was “inactive”.

What about the Potency [12] of the same molecule?
Its Potency is 18.7 µM (active).

Which results are given for `O=C(NC1CCOCC1)c1ccc(-c2cc(-c3cn[nH]c3-c3ccccn3)ccn2)cc1`?
Potency [1]: inactive; Potency [2]: inactive; Potency [4]: inactive; Potency [15]: 0.0296 µM (active); Potency [16]: inactive; Potency [7]: inactive; Potency [8]: inactive; Potency [11]: inactive; Potency [12]: inactive; Potency [13]: inactive

Which Potency [1] does the source give for `COc1ncc(-c2ccc3nccc(-c4ccnnc4)c3c2)cc1NS(=O)(=O)c1ccc(F)cc1F` here?
The Potency was 0.0132 µM (active).

And the Potency [3]?
The Potency was 0.0469 µM (active).

And the Potency [6]?
Its Potency is “inactive”.

What about the Potency [8] of the same molecule?
Its Potency is 0.0235 µM (active).

What about the Potency [19] of the same molecule?
The Potency was 0.118 µM (active).

And the Potency [12]?
The Potency was 0.0662 µM (active).

And the Potency [13]?
Its Potency is 0.0935 µM (active).

Which Potency [1] does the source give for `CCCCCNC(=O)N1CCC(CN(Cc2ccc(Cl)cc2)Cc2ccc([N+](=O)[O-])s2)C1` (stereo unspecified) here?
The Potency was 23.5 µM (active).

And the Potency [3]?
Its Potency is 18.7 µM (active).

And the Potency [15]?
The Potency was 20.9 µM (active).

What about the Potency [16] of the same molecule?
The Potency was 18.7 µM (active).

And the Potency [19]?
Its Potency is 23.5 µM (active).

What about the Potency [10] of the same molecule?
Its Potency is 20.9 µM (active).

What about the Potency [11] of the same molecule?
The Potency was 20.9 µM (active).

And the Potency [12]?
The Potency was 23.5 µM (active).

What about the Potency [13] of the same molecule?
The Potency was 18.7 µM (active).

What does the source list for `O=C(O)c1ccccc1C(=O)Nc1ccc(-c2ccccc2)cc1`?
Potency [1]: inactive; Potency [3]: inactive; Potency [4]: inactive; Potency [15]: inactive; Potency [16]: inactive; Potency [5]: inactive; Potency [17]: inactive; Potency [7]: inactive; Potency [8]: inactive; Potency [9]: inactive; Potency [10]: inactive; Potency [11]: inactive; Potency [13]: inactive

What does the source list for `O=C1NC(=O)C(=Cc2cccc(C(F)(F)F)c2)S1`?
Potency [1]: inactive; Potency [2]: 20.9 µM (active); Potency [6]: 26.4 µM (active); Potency [12]: 20.9 µM (active)
